# Assay results published in PubChem BioAssay AID485317 (Broad Institute, 2010).
# Screen size: about 290,000 compounds; about 11,000 (3.8%) were called active. This is one part of a sample in which actives are shown more often than they occur.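 Rule for the calls: active = mean replicate inhibition above about 79%, with every replicate also reaching it (limit read from the data); inconclusive = only one of the two criteria met; inactive = mean below limit and not every replicate reaching it.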
# Biological target: FAD-linked sulfhydryl oxidase ALR (Homo sapiens) (UniProt P55789)
# Sequence (P55789 whole entry, looked up): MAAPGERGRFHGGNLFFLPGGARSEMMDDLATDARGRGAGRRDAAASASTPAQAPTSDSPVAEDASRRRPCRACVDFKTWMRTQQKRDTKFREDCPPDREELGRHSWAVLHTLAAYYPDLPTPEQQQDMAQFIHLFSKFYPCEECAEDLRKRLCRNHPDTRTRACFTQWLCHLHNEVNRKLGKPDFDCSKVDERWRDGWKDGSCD
# Experiment: ALR-catalysed DTT oxidation blockers – biochemical, H2O2 detection, HRP-luminol luminescence, single point, primary screen (AID 485317)
# Conditions: purified ALR, active compounds read high, concentration not given here
row,Structure (SMILES),inhibition
1,CCCCNC(=O)CCn1c(=S)[nH]c2cc3c(cc2c1=O)OCO3,5.42% (inactive)
2,O=C(NNC(=O)c1ccc(Cl)nc1)c1ccc(Br)cc1,-1.29% (inactive)
3,N#C/C(=C\c1ccc(N2CCOCC2)o1)C(=O)N1CCOCC1,83.6% (active)
4,CCC(=O)Nc1ccc(C(=O)CSc2nnc(CNc3ccc(Cl)cc3)o2)cc1OC,0.831% (inactive)
5,CCC1=Nc2cc(C(=O)NCCN3CCCC3)ccc2Sc2ccc(C)cc21,-17.3% (inactive)
6,Cc1ccc(NC(=O)CSc2nnc(COc3ccccc3C)o2)cc1,-0.274% (inactive)
7,Cn1cncc1C#Cc1c(-c2ccsc2)sc2ccccc12,1.87% (inactive)
8,O=C(C1CC(=O)N(C2CCCCC2)C1)N1CCN(c2ccccc2)CC1 (stereo not drawn),68.2% (inactive)
9,O=C(Nc1ccc(NC(=O)c2ccc3c(c2)OCO3)cc1)c1cccc(Cl)c1,4% (inactive)
10,Cc1ccc(S(=O)(=O)NCC(=O)NNC(=O)c2ccc(Br)cc2)cc1C,-2.29% (inactive)
11,COC(=O)c1ccc(CNC(=O)c2ccc(S(=O)(=O)N3CCCCCC3)cc2)cc1,-5.09% (inactive)
12,O=C(NNC(=S)Nc1ccc(Br)cc1Cl)c1ccco1,82.2% (active)
13,O=C(COC(=O)/C=C/c1cccc(Cl)c1)NCc1cccs1,-15.2% (inactive)
14,COc1ccc([C@H]2CC(=O)C=C(c3ccc(CO)cc3)C2)cc1,-0.829% (inactive)
15,O=C(/C=C/c1ccc(F)cc1)NC(=S)NNC(=O)c1cccnc1,91.2% (active)
16,S=C(NCc1ccco1)NCc1ccccc1Cl,-9.19% (inactive)
17,CC(C)(C)c1ccc(OC2=CS(=O)(=O)c3ccccc32)cc1,4.58% (inactive)
18,CN1CCC(N(C)S(=O)(=O)c2ccc(NC(=O)c3cccc(C#N)c3)cc2)CC1,-3.41% (inactive)
19,CSCC(NS(=O)(=O)c1ccc(C)cc1)C(=O)O (stereo not drawn),19.4% (inactive)
20,COc1ccc(NC(=O)CSc2ccc(-c3ccco3)nn2)c(OC)c1,0.2% (inactive)
21,Cc1ccc(Nc2c(F)c(F)c(F)c(F)c2C(=O)O)c(C)c1,98.2% (active)
22,COc1cc(OC)cc(-c2cc3ccc(F)cc3cn2)c1,0.168% (inactive)
23,O=C(CC1SC(N2CCOCC2)=NC1=O)Nc1ccccc1F (stereo not drawn),-2.71% (inactive)

row,Structure (SMILES),inhibition
1,CN(CC(=O)Nc1ccc(Cl)c(C(F)(F)F)c1)C(=O)CCC(=O)c1ccccc1,-3.88% (inactive)
2,CCOCCn1[nH]c2ccccc2c1=O,52.9% (inactive)
3,CCOC(=O)C1CCN(CC(=O)Nc2ccc(OC)c(S(=O)(=O)N3CCCCC3)c2)CC1,-8.75% (inactive)
4,CCCc1cc(=O)[nH]c(SCC(=O)c2cc(C)n(CCC)c2C)n1,96% (active)
5,COc1cc(/C=N\NC(=O)CNC(=O)c2cccc([N+](=O)[O-])c2)ccc1O,98.6% (active)
6,Cc1cc(C)c(/C=C2\C(=O)Nc3ccccc32)[nH]1,98.9% (active)
7,Cc1cccc(C)c1Nc1nnc(SCC(=O)Nc2sccc2C#N)s1,14.7% (inactive)
8,Cc1cc(C)n2nc(C(=O)OCC(=O)N(C)CC(=O)Nc3ccc(F)cc3)nc2n1,2.76% (inactive)
9,C=C(C)CNC(=S)/N=c1\scc(C)n1CC,18% (inactive)
10,COC(=O)c1ccc(SCc2ccccc2)nc1,-2.47% (inactive)
11,O=C(NCc1ccccc1)c1onc(CSc2ccncc2)c1C(=O)NCc1ccccc1,-5.05% (inactive)
12,CC(=O)C1=C(O)C(=O)N(c2cccnc2)C1c1ccc([N+](=O)[O-])cc1 (stereo not drawn),36.6% (inactive)
13,FC(F)(F)c1nc2ccccc2nc1N/N=C/c1ccc(Cl)cc1,-14.4% (inactive)
14,O=C(c1ccc(Cl)s1)N(Cc1nnc(-c2ccccc2Cl)o1)C1CC1,-3.36% (inactive)
15,Cc1c(NC(=O)C(C)OC(=O)c2c3c(nc4ccccc24)CCC(C)C3)c(=O)n(-c2ccccc2)n1C (stereo not drawn),18% (inactive)
16,COc1ccccc1NC(=O)C(C)OC(=O)c1ccc(-n2cnnn2)cc1 (stereo not drawn),7.2% (inactive)
17,O=C(Cn1nc(Cc2cccnc2)c2ccccc2c1=O)NCC1COc2ccccc2O1 (stereo not drawn),-6% (inactive)
18,CN(C)c1ccc(NC(=O)CN2C3CCCC2CC(NC(=O)c2ccccc2)C3)cc1 (stereo not drawn),99.7% (active)
19,CCCCn1c(=S)[nH]c2cc(S(=O)(=O)N3CCCCC3)ccc21,9.62% (inactive)
20,Cc1ccc(C(=O)CSc2nnc(Cn3nnc4ccccc43)n2C)cc1,39.7% (inactive)
21,COc1cc(NC(=O)COC(=O)c2cc(S(=O)(=O)N3CCOCC3)ccc2F)cc(OC)c1,-2.6% (inactive)
22,O=C(CCOc1ccccc1)NCc1ccccc1,-6.56% (inactive)
23,COc1ccc(F)cc1C(=O)COC(=O)c1n[nH]c(=O)c2ccccc12,-1.76% (inactive)

row,Structure (SMILES),inhibition
1,O=C(NCCCO)c1cc2c([nH]c3ccccc32)c(-c2ccc(F)cc2)n1,98% (active)
2,Cc1cc(C)cc(-c2nnc(SCC(=O)NC3CC3)o2)c1,-0.0792% (inactive)
3,O=C(CCc1nc(-c2ccccc2)no1)Nc1cccc(C(=O)NC2CC2)c1,28.1% (inactive)
4,COCCNC(=O)c1ccc(-n2c(SCc3cccnc3)nc3ccccc3c2=O)cc1,-2.07% (inactive)
5,O=C(NCc1ccc2c(c1)OCO2)c1c(-c2ccsc2)sc2ccccc12,3.11% (inactive)
6,Cc1cc(C(=O)CCC(=O)NNC(=O)c2ccccc2O)c(C)s1,8.1% (inactive)
7,COc1ccc(N2CCN(C(=O)c3cccs3)CC2)cc1,93.9% (active)
8,CCOC(=O)c1c(NC(=O)CSc2nnc(C)c(=O)[nH]2)sc2c1CCC2,90% (active)
9,O=C(c1n[nH]c2c1CCC2)N1CCCC(Nc2cccc(F)c2)C1 (stereo not drawn),99.1% (active)
10,CCCCN(C1CCS(=O)(=O)C1)S(=O)(=O)c1ccc(C(C)C)cc1 (stereo not drawn),-1.06% (inactive)
11,Cc1cccc(N2CCN(c3ccc(NC(=O)/C=C\C(=O)O)cc3)CC2)c1,99% (active)
12,O=C(NCc1ccccc1CN1CCCC1)c1cccc(S(=O)(=O)Nc2ccc(F)cc2)c1,-1.54% (inactive)
13,Cc1ccc(CC2C(=O)N(c3ccc(F)cc3)C(=O)C2C)cc1 (stereo not drawn),1.22% (inactive)
14,COc1ccc(C(=O)O)cc1S(=O)(=O)NC1CCN(Cc2ccccc2)CC1,-0.811% (inactive)
15,CC(C)c1ccc(NC(=O)C2CCCN(S(=O)(=O)c3cccnc3)C2)cc1 (stereo not drawn),1.01% (inactive)
16,Cc1noc(C)c1NC(=O)Nc1ccc2c(c1)C(=O)N([C@H](C)CO)C[C@H](C)[C@@H](CN(C)S(=O)(=O)c1cn(C)cn1)O2,-2.52% (inactive)
17,CC(=O)c1ccc(NC(=O)CSC(=S)N2CCCC2)cc1,92.8% (active)
18,CCCCNC(=O)N(O)C1N(/N=C/c2ccccc2O)C(=S)SC1(C)C (stereo not drawn),-2.9% (inactive)
19,Cc1nnc(SCC(=O)N2CCOCC2)[nH]c1=O,3.8% (inactive)
20,CN(C)/C=C1/Nc2ccccc2C1=O,31.9% (inactive)
21,CCn1c(SCC(=O)Nc2nccs2)nnc1-c1ccncc1,-12.3% (inactive)
22,COc1ccc(-c2csc(Nc3ccc(O)cc3)n2)cc1,74.3% (inactive)
